Test results published in ChEMBL document CHEMBL1961873, “Compounds: GSK PKIS; Assays: Nanosyn kinase panel” (2012).

biological target: Tyrosine-protein kinase Fgr (Homo sapiens) (UniProt P09769); conditions: at 1 µM
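Also: value reported as mean kinase inhibition.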

Sequence of Tyrosine-protein kinase Fgr (Homo sapiens) (P09769 2-529 limits assumed): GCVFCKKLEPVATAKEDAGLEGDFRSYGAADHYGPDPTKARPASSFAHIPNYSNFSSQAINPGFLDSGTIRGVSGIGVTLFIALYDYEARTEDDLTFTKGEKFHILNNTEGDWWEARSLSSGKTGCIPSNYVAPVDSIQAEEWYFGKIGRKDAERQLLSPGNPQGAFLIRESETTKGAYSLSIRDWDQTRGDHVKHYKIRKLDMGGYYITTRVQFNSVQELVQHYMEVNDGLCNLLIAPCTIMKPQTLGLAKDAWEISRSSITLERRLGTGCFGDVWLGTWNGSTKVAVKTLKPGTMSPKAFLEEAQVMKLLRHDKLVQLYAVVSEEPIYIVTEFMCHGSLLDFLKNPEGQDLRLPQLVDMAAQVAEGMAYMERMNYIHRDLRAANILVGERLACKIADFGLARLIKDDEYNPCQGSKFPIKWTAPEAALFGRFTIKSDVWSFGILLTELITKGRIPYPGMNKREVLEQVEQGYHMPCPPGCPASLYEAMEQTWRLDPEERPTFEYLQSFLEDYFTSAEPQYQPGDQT

SMILES | inhibition [%]
Fc1cccc(COc2ccc(Nc3ncnc4sc(-c5cccs5)cc34)cc2Cl)c1 | 3.69
CC1=C(C(=O)Nc2ccc3[nH]ncc3c2)C(c2ccc(F)cc2)NC(=O)N1 (centres undefined) | 0.7
CCn1c(-c2nonc2N)nc2c(N3CCCC3)nccc21 | -0.02
NS(=O)(=O)c1ccc(N/N=C2\C(=O)Nc3ccc(C(=O)NCCc4c[nH]cn4)cc32)cc1 | 19.1
CC(C)=Cc1cccc2c1/C(=N/Nc1ccc(S(N)(=O)=O)cc1)C(=O)N2 | 25.3
COc1cc2ncn(-c3cc(O[C@H](C)c4ccccc4Cl)c(C(N)=O)s3)c2cc1OC | 17.3
COc1cc2ncn(-c3cc(O[C@@H](C)c4ccccc4Cl)c(C(N)=O)s3)c2cc1OC | 32.2
Fc1cccc(COc2ccc(Nc3ncnc4cc(-c5ccc[nH]5)sc34)cc2Cl)c1 | 11
CN1CCC(C(=O)Nc2n[nH]c3nnc(-c4ccccc4)cc23)CC1 | 4.46
Cn1cc(C=C2C(=O)Nc3cccnc32)c2ccccc21 | 44
COc1ccc(-c2nn3ncccc3c2-c2ccnc(Nc3ccc(Cl)c(C(F)(F)F)c3)n2)cc1 | 16.9
NC(=O)c1cccc(Nc2nccc(Nc3cccc4[nH]ncc34)n2)c1 | 76.7
COc1ccc(-c2ccncc2)cc1C(N)=O | 4.6
CS(=O)(=O)CCN(CC#N)Cc1ccc(-c2ccc3ncnc(Nc4ccc(OCc5cccc(F)c5)c(Cl)c4)c3c2)o1 | 1.68
CNC(=O)c1cncc(/C=C/c2c(Cl)cccc2Cl)c1 | 21.3
CCn1c(-c2nonc2N)nc2c(C#CC(C)(C)O)nc(CN3CCCC3)cc21 | 3.81
COc1ccccc1Nc1ncc(-c2ccccc2)o1 | 12.1

SMILES | inhibition [%]
Cc1nn(C)c2cc(N(C)c3ccnc(Nc4cccc(S(N)(=O)=O)c4)n3)ccc12 | 48
CCn1c(-c2nonc2N)nc2cncc(C(=O)N3CC[C@H](N)C3)c21 | 1.29
O=C(Nc1n[nH]c2nc(-c3ccco3)c(Br)cc12)C1CC1 | 11.3
COc1ccc(-c2coc3ncnc(N)c23)cc1 | 5.25
O=C1NC(=O)C(c2cccc(Cl)c2)=C1Nc1ccc(O)c(Cl)c1 | 3.74
CS(=O)(=O)CCNCc1ccc(-c2ccc3ncnc(Nc4ccc(OCc5cccc(F)c5)c(C(F)(F)F)c4)c3c2)o1 | 2.16
O=C1NC(=O)C(c2ccccc2Cl)=C1Nc1cccc(O)c1 | 2.07
COc1cc2ncn(-c3cc(OCc4ccccc4Cl)c(C(N)=O)s3)c2cc1OC | 19.1
Nc1ncnc2occ(-c3ccc(NC(=O)Nc4cccc(C(F)(F)F)c4)cc3)c12 | 25.1
COc1cc(C=NNc2ncnc3c2cnn3-c2ccccc2)ccc1O | 49.6
CC1=C(C(=O)Nc2ccc3[nH]ncc3c2)C(c2ccc(Cl)c(Cl)c2)CC(=O)N1 (centres undefined) | 6.08
NC(=O)c1ccc(-c2nc(-c3ccccn3)c(-c3ccc4c(c3)OCO4)[nH]2)cc1 | 5.27
COc1cccc(-n2ncc3c(N/N=C/c4cccc(F)c4)ncnc32)c1 | 32.6
Cc1nnc(-c2ccc(C)c(-c3ccc(C(=O)Nc4cccc(C#N)c4)cc3)c2)o1 | 5.11
N#Cc1c(NC(=O)c2cccc3ccccc23)sc2c1CCCC2 | 5.24
Cc1ccc(NC(=O)c2ccnc(N3CCCC3)c2)cc1-c1ccc(C(=O)NCC2CC2)cc1 | 6.32
COc1cc2ncn(-c3cc(OCc4ccccc4C(F)(F)F)c(C(N)=O)s3)c2cc1OC | 14.6
